# VP16 counter: Gal4-VP16 reporter inhibition counter-screen. hit rate 3.5% among 310,000. Potency, µM (series often up to 53.6 µM), inactives show at the highest dose activity, negative = inhibition, usual class: inhibitors. AID 2546. Drosophila S2 Gal4-VP16 UAS-luciferase, luminescence, 20 h;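 note: Gal4-VP16 expression switched on by copper sulfate through the metallothionein promoter; potency is the fitted concentration of half-maximal effect; % is set by controls: 0 for no effect and ±100 for the full control effect; nearly all actives have a fitted effect of over 50% in size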
# RORg inh: ROR gamma (mouse) transcription inhibition; Drosophila S2 Gal4-RORgamma UAS-luciferase reporter, 20 h; Potency, µM (titrated, usually from 53.6 µM), without a hit: top-dose activity change, negative = inhibition, usual class: inhibitors; hit rate 5.4% among 310,000; P51450; note: potency is the fitted concentration of half-maximal effect; % is set by controls: 0 for no effect and ±100 for the full control effect; nearly all actives have a fitted effect of over 60% in size
# Target sequence (P51450 whole entry, looked up, the tested form may be a part): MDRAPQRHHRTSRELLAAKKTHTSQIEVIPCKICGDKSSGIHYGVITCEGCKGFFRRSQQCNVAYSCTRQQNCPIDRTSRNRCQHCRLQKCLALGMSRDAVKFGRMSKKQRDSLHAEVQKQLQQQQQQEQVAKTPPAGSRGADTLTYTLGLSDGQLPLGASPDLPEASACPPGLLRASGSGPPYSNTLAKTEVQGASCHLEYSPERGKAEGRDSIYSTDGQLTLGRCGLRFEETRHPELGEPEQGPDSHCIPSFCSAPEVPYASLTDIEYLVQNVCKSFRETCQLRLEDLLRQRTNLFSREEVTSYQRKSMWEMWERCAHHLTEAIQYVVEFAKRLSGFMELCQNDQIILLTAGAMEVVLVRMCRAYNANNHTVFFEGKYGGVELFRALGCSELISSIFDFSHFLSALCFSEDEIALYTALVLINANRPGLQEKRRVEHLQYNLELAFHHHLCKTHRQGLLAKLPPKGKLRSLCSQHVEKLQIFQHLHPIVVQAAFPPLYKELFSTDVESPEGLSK
#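 Luminescence from a UAS-regulated Photinus luciferase reporter in stably transfected Drosophila Schneider cells is measured; decreased signal marks ROR gamma inhibition. Fusion expression is induced by 700 uM copper sulfate for 20 hr.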
# CtBP-E1A inh: CtBP/E1A binding inhibition; hit rate 0.49% among 340,000; activity change, % (no concentration beside the values); AlphaScreen GST-E1A/His-CtBP binding, 1536-well; hits give low values; in the data active = activity change below about -65%; inconclusive = mostly about -30% to -63%; note: % is set by controls: 0 for no effect and ±100 for the full control effect
#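 In 5 uL wells, 23 nL compound meets equimolar GST-E1A and His-CtBP (5X stock 125 nM each) for 2 h, 37 °C. Beads (5X, 50 ug/mL) then 1 h, 37 °C, dark.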
# Six1-Eya2 blk: Six1/Eya2 interaction inhibition. Q15475+O00167. AlphaScreen GST-Six1/His-Eya2 binding, biochemical; hits give low values. activity change, % (test concentration not listed). hit rate 0.56% among 360,000; in the data active = activity change below about -65%; inconclusive = mostly about -30% to -63%; note: % is set by controls: 0 for no effect and ±100 for the full control effect
#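 AlphaScreen luminescence read after one hour at 37 °C in darkness. Pin-transferred compounds met GST-Six1 and His-Eya2 protein (5X stock 250 nM/500 nM) plus glutathione donor and Ni-chelate acceptor beads (5X, 50 ug/mL).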
# p53 reactivator: re-activators of mutant p53. H1299 p53-A138V BP100-luciferase reporter, luminescence, 24 h. Potency, µM (series often up to 92.2 µM), inactives show at the highest dose activity change, positive = activation, actives largely listed as activators. hit rate 0.063% among 320,000; note: potency is the fitted concentration of half-maximal effect; % of control where 0% means no effect; nearly all actives have a fitted effect of over 45% in size
#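 H1299 (p53-null), stable ts p53-A138V + BP100-Luc; 1000 cells/well, Opti-MEM/10% FBS; cpd 4 pt, 1:5; 24 h, 37 deg C, 5% CO2; detection reagent 10 min RT; luminescence.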
# Starred values were filed as active, the others as inactive; u = inconclusive; x = not tested or not shown; [ ] = dose if it differs, or a comment. This is a sample that favours compounds with a hit; in the whole collection about 5.4% have one here. Unless noted, calls come from the whole dose curve; as a rule, active = well fitted curve in the direction sought with a large enough effect; inconclusive = small, poorly fitted or top-dose-only effect, or another doubt; inactive = no such curve, though single readings can be large; an effect the other way counts as inactive or inconclusive.
SMILES,VP16 counter,RORg inh,CtBP-E1A inh,Six1-Eya2 blk,p53 reactivator
COc1ccc(-n2c(=O)c(CCc3ccccc3)nc3cnc(OC)nc32)cc1,-18%,18%,x,x,x
O=C1CC(c2ccc(F)cc2)Sc2ccccc2N1 (configuration not stated),-5%,6%,-4,1,1%
COC(=O)[C@]12CCCCC=C1N(CCC1=CCCCC1)C(=O)[C@H](CC(=O)N1CCCCC1)C2,x,x,-11,0,x
CNC(=S)NC1(C)CCS(=O)(=O)C1 (configuration not stated),0%,8%,-5,2,3%
Cn1cc([N+](=O)[O-])c(C(=O)Nc2ccc3nc(-c4ccccc4)[nH]c3c2)n1,u,19%,-16,-18,22µM*
S=c1[nH]c2ccccc2n1Cc1ccccc1,7.1µM*,u,-9,1,-8%
CCNC(=S)N/N=C/c1c(Cl)cccc1Cl,2.8µM*,2.5µM*,x,-1,4%
CCOc1ccc(-n2cnc3scc(-c4ccc(OC)c(OC)c4)c3c2=O)cc1,-3%,35%,-24,-21,-1%
CNC(=S)NCc1ccc2[nH]c(C)cc2c1,2%,-30%,x,-8,5%
CC(C)CC(=O)Nc1ccnn1C1CCN(C(=O)c2ccc(Cl)cc2F)CC1,-7%,29%,-1,1,13%
O=C(CCN(NC(=O)c1ccccc1)C1=NS(=O)(=O)c2ccccc21)NC1CCCCC1,-3%,u,5,-1,-11%
CCCc1nc2ccccc2n1CCOc1ccccc1,-6%,1%,-3,-1,-1%
S=C(NCC1CCCO1)Nc1cc(Cl)c(Cl)cc1Cl (configuration not stated),18µM*,3.2µM*,0,14,3%
COc1ccc(Nc2nc(-c3cccs3)nc3ccccc23)cc1S(=O)(=O)N1CCOCC1,x,x,-67*,u,x
Cc1ccccc1-c1nnc(-c2ccc(Br)cc2)o1,2.8µM*,-45%,10,27,u
O=C(CNc1ccc(Br)cc1)c1ccc(O)cc1,u,-2%,0,-1,18%
O=C(COc1ccccc1[N+](=O)[O-])N/N=C/c1cccs1,16%,-43%,16,3,10%
CN1C(=O)c2ccc(N3CCCC3)cc2C1=O,u,u,19,25,14%
Cn1cc(-c2coc3c(C(=O)NCc4cccs4)cccc23)cn1,x,x,-24,-22,x
CCCCC(=O)Nc1ccc(C(=O)NNC(=S)NC(=O)c2ccco2)cc1,20%,13%,-1,-5,2%
C/C(=N/NC(=O)C1CCCCC1)c1ccc([N+](=O)[O-])cc1,0%,-42%,-13,-8,9%
CCn1cc(CNc2nc3nonc3nc2N2CCCCC2)cn1,u,7.1µM*,-3,2,2%
O=C(CSc1nnc(Cc2cccs2)n1Cc1ccco1)Nc1cccc(Cl)c1,11µM*,u,-7,-10,-1%
O=C(NCc1ccccc1)c1cc(C2COCCN2C(=O)C2CC2)on1 (configuration not stated),x,x,-8,14,x
CCCS(=O)(=O)N1CCCC(C(=O)Oc2ccc(Cl)cc2)C1 (configuration not stated),3%,2%,5,-5,-1%
SMILES,VP16 counter,RORg inh,CtBP-E1A inh,Six1-Eya2 blk,p53 reactivator
C=CCN1C(=O)NC(c2ccc(OC)cc2)(C(F)(F)F)S/C1=C(\C#N)c1nnc(N2CCOCC2)n1-c1ccccc1 (configuration not stated),13µM*,4.5µM*,7,-5,-1%
CCNc1sc(C(=O)c2cccs2)c(N)c1C#N,-4%,-4%,-22,-10,-1%
CCC(=NCc1ccccc1)c1c(C(F)(F)F)[nH]n(-c2nc3ccccc3s2)c1=O,-17%,8.9µM*,-1,2,u
C[C@H](NC(=O)c1nc[nH]c1C(=O)N[C@@H](C)c1ccccc1)C(=O)OC(C)(C)C,6.3µM*,2.8µM*,1,-1,2%
CC/C=C\C/C=C\C/C=C\C/C=C\C=C\C(O)CCCC(=O)O (configuration not stated),1%,-38%,x,x,x
N#Cc1c(-c2ccco2)cc(-c2ccccn2)nc1N,11µM*,10µM*,u,u,16%
Cc1cccc(C(=O)c2cnc3ccccc3c2-c2ccccc2)c1,10µM*,u,5,0,-11%
NS(=O)(=O)c1ccc(F)c(C(=O)O)c1,9%,5%,12,8,-2%

# High-throughput results: PubChem, National Center for Advancing Translational Sciences (NCATS)
